Laboratory results taken from the supplement of paper PMC10681739.

Molecular target: T1, ETS1 (UniProt P14921)
T1 sequence: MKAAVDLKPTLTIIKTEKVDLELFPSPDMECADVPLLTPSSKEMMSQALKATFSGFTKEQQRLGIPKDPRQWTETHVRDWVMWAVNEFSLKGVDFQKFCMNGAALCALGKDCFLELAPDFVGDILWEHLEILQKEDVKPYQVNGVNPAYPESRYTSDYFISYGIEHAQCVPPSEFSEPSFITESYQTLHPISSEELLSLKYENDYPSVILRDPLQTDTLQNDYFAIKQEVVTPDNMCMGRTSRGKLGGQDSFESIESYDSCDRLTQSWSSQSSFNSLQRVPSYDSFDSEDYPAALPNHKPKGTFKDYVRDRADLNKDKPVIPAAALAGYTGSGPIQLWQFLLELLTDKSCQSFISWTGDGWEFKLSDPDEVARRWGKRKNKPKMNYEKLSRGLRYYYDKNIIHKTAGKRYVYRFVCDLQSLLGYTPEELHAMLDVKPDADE
Test: TF binding intensity (PBM fluorescence), negative control probe (arbitrary fluorescence units); higher = stronger binding
Protocol: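 gcPBM negative-control 36-bp genomic probes lacking TF binding sites. Each was incubated with recombinant human ETS1 or RUNX1 alone and detected by antibody fluorescence. Values are medians over replicate spots (4 spots for the ETS1-RUNX1 arrays, 3 for the ETS1-ETS1 array). The probes sit in constant array flanks that are not printed.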

Row | Sequence | TF binding intensity
1 | CATGAAGAATATAGCATTGTTTTGTATATGTTTTAA (protein concentration 10 nM) | 131
2 | TTTCTTCACACCACAAGCAGAGAGCAGCGAGAGAGA (protein concentration 10 nM) | 136
3 | CTCGCGGCGCACTCCCAGAGGCTGGGGGGCCGGGGC (protein concentration 10 nM) | 183
4 | GATATGAGATCAGAATGAGGCTGCATGAGAACAAGT (protein concentration 10 nM) | 112
5 | ACTGATCATCTGAAATGTGGCTAGTGTGAAAATGAA (protein concentration 1 nM) | 532
6 | TTGGGACCAATTTGACCCACAAACCCTGAAAAAGAG (protein concentration 1 nM) | 497
7 | GCAAAGCGGGCGAGTGGCCTGGAGAGAGGGAGCAGC (protein concentration 10 nM) | 150
8 | TCAGCAGCTCGTGCTGCTTGAAGTGCTGGGGGCGAG (protein concentration 10 nM) | 153
9 | CCAGCCAACCCAAAGACCACACCCCACCACCTCCTC (protein concentration 1 nM) | 491
10 | ACGTGTGGGGACCCAAGCTATCCCTAAGAAAGCACT (protein concentration 10 nM) | 115
11 | AATAAAGGTGAGGCAGTCCAGAGTATTTCAAAACGG (protein concentration 10 nM) | 116
12 | CCCTTCGCCATTGCAGCCATGCCACCCCTCCTTCTC (protein concentration 10 nM) | 149
13 | ACCTCCCACTTGGCTCCCAGGTGGGTGCAGTGAGGC (protein concentration 10 nM) | 155
14 | TTATAGCATCTATTTATGTAAATCATATCTCCTTTT (protein concentration 10 nM) | 101
15 | GCTTTTTTTTTCTGTTGTGGGAGAAAGATGAGAGTC (protein concentration 1 nM) | 535
16 | TGCCAGGGTGTAATTTTTCCCACTTTCACCTCCTTC (protein concentration 10 nM) | 128
17 | AAAGGCAGATCTCCAAATCTCCAGGCCTGCTCGTTG (protein concentration 10 nM) | 96.1
18 | ACATCTCATGGTTTTAAAGTAAATGAATTAAAAGTC (protein concentration 10 nM) | 116
19 | GACCACAGGGACCCATGCCAGTCAGATAAAAATAAC (protein concentration 10 nM) | 141
20 | ATAAAACACAGTGTACAGTGACCTTTTAATCACAAC (protein concentration 10 nM) | 132

Row | Sequence | TF binding intensity
21 | TCTTTATCTGTCAGTACCACACTGTCTATTCTCCCA (protein concentration 1 nM) | 502
22 | ACGAAAGTAAACAGTACTAGGTGCAGGGGCTTTAAT (protein concentration 10 nM) | 117
23 | TTTCTGTTTTGTTTTATTTTGTTTGTTTTTATTCTG (protein concentration 10 nM) | 128
24 | TTCTTCCCACCGCAGGGCATCTGCACGGGCCGCTCA (protein concentration 10 nM) | 125
25 | GAAGCCAGTGAGCCAGGAGTGCTGATTGGTTAGGGA (protein concentration 10 nM) | 107
26 | TCTTGTATTTTCCTAAAGATTTGTGTGCTGTTTCTC (protein concentration 10 nM) | 100
27 | CTCTGTTACAAAGCTTCACTTCTTAAGAGAGGGCTG (protein concentration 10 nM) | 134
28 | TCCTCAGGGACGTGTGAGAACCTGGCTAGGCAAGAG (protein concentration 10 nM) | 135
29 | ATGGCCAGTTCACAGTGAGCCAAAGTCCTCCTCACA (protein concentration 10 nM) | 94.5
30 | TAACAGGGAGATAAAACGGGTGAGAGCCCCCTAGGA (protein concentration 10 nM) | 103
31 | GAAGAGCAGGCCTGGCGTCTGCCCGTGCCAGTGTTT (protein concentration 10 nM) | 102
32 | AGACAGAAAAAGCCACAGCCGAGCGCCCAGCTGTGG (protein concentration 10 nM) | 95.8
33 | GAGCCCTTCTGGCCTCCCTGTATAAGTCCAGACTGA (protein concentration 10 nM) | 96.9
34 | CCCAATCTGTAACAACCCACATCTGTTCCTTATTTG (protein concentration 1 nM) | 466
35 | CACAATAAAGCCGCAACCGCAGGAGGCAGAAGGGTG (protein concentration 1 nM) | 793
36 | TGACTCTCCCCTCCATTCCCACCCCATACCCCCTTC (protein concentration 10 nM) | 198
37 | TTCATAACGTTATACACCACAATGCTAAAAAAATGA (protein concentration 1 nM) | 672
38 | TGGGACCTCCAGCATATGACAGTGGACTAAGGACTG (protein concentration 10 nM) | 113
39 | ATAGTACAAGCACTAGTCAAAGCTAGAGGTCACTCT (protein concentration 10 nM) | 111
40 | ATTTCTTGAGAAATCTGTGGTTATTATTTAACTCTT (protein concentration 1 nM) | 461
